PubChem BioAssay (Tox21)
Calls of active or inactive are those of the source. The call rests on the fitted dose curve; in most records, active means well fitted curve in the direction sought with a large enough effect in the repeat runs; inconclusive means weak or mixed curves; inactive means flat fitted curve, though single readings scatter.

Test: qHTS assay to test for compound auto fluorescence at 460 nm (blue) in HEK293 cells (AID 720678)
Conditions: blue autofluorescence 405/460 nm; series mostly up to 91.3 µM; fluorescence, % of triamterene: at the top concentration
Text: National Center for Advancing Translational Sciences [NCATS]
NIH Chemical Genomics Center [NCGC]
U.S. Environmental Protection Agency [EPA]
National Institutes of Environmental Health Sciences [NIEHS]
National Toxicology Program [NTP]
U.S. Food and Drug Administration [FDA]
Compound auto fluorescence often interferes with screening of the compound library against various biological targets and signaling pathways. Some of these compounds may have fluorophoric properties. Such properties may interfere with the assay outputs resulting in false positives and/or negatives. To decrease such complications and ensure the compound activities are relevant in terms of biological response, the Tox21 10K compound library was screened for auto fluorescence.
From the fluorophores used as reporter signals in our screening assays, the auto fluorescence equivalencies of compounds against three fluorophores have been evaluated: Triamterene, Fluorescein and Rose Bengal sodium for blue, green and red fluorescence, respectively. The fluorescence intensities were measured using Excitation/Emission wavelengths at 405/460nm, 485/535nm and 540/590nm for blue, green and red labels, respectively. This assay includes the blue fluorescence data.
Tox21 Assay Protocol Summary:
2,000 HEK293 cells in 5 uL of culture medium containing 10% dialyzed FBS per well were dispensed into black wall/clear bottom 1536-well plates using a Multidrop Combi Dispenser (Thermo Scientific). The assay plates were incubated for 4-5 hr at 37C to allow cell attachment to the well bottom, followed by the transfer of 23 nL compound or DMSO vehicle by a pintool work station (Kalypsys, San Diego, CA). After the assay plates were incubated overnight at 37C and 5% CO2, fluorescence intensities in the assay plates were measured by an Envision (PerkinElmer, Shelton, CT) plate reader using three labels for measuring blue, green and red fluorescence at […] 460, 535 and 590nm respectively.
On the % scale 0 is the no-effect control and ±100 the full control effect.

Row | SMILES | fluorescence, % of triamterene | Potency
1 | O=C=NC1CCC(CC2CCC(N=C=O)CC2)CC1 (stereo not given) | -0.0369% (inactive) | –
2 | Cc1cc(O)ccc1N | 0.901% (inactive) | –
3 | CCCOc1ccc2nc(NC(=O)OC)[nH]c2c1 | -0.0976% [at 46 µM] (inactive) | –
4 | C=CC(C)(CCC=C(C)C)OC(=O)c1ccccc1 (stereo not given) | 0.16% (inactive) | –
5 | CCOc1nc2cccc(C(=O)O)c2n1Cc1ccc(-c2ccccc2-c2nn[nH]n2)cc1 | 0.208% [at 46 µM] (inactive) | –
6 | CC(O)C1CCCCC1 (stereo not given) | -0.137% (inactive) | –
7 | Nc1cnn([C@@H]2O[C@H](CO)[C@@H](O)[C@H]2O)c(=O)n1 | -0.108% (inactive) | –
8 | COCCOCCOCCOCCOC | 0.0559% (inactive) | –
9 | Cn1sccc1=O | 0.849% (inactive) | –
10 | CC/C(=C\C(=N/O)C(N)=O)C(C)[N+](=O)[O-] (stereo not given) | 0.171% (inactive) | –
11 | Cc1c(Cn2ccnc2)c2ccccc2n1CCC(=O)O | 0.0931% [at 46 µM] (inactive) | –
12 | O=C(/C=C/c1ccc(O)c(O)c1)O[C@@H]1C[C@](O)(C(=O)O)C[C@@H](O)[C@H]1O | 2.94% [at 95.7 µM] (inactive) | –
13 | Cc1cccc(Oc2ccccc2)c1 | 0.0078% (inactive) | –
14 | Oc1ccc(O)c2c(O)cccc12 | -0.313% (inactive) | –
15 | Cc1cc(NC(=O)C(=O)O)cc(C)c1Oc1ccc(O)c2c1CCC2 | 0.2% (inactive) | –
16 | FC(F)(F)C(F)(F)C(F)(F)C(F)(F)C(F)(F)C(F)(F)CCI | -0.0696% [at 46 µM] (inactive) | –
17 | CCCCOc1ccc(CC(=O)NO)cc1 | -0.0396% [at 18.6 µM] (inactive) | –
18 | N=C(N=C(N)N)N1CCOCC1 | -0.223% [at 18.6 µM] (inactive) | –
19 | Nc1nc(N)c(-c2ccccc2)s1 | -0.0395% [at 46 µM] (inactive) | –
20 | Nc1nc(CC(=O)O)cs1 | -0.481% (inactive) | –

Row | SMILES | fluorescence, % of triamterene | Potency
21 | O=C(O)c1cccc(N(Cc2cccnc2)c2ccc(OC(F)F)c(OC(F)F)c2)c1 | 0.144% (inactive) | –
22 | CCN(CC)C(C)=O | -0.0479% [at 95.7 µM] (inactive) | –
23 | CC(C)NCC(O)c1cc(O)cc(O)c1 (stereo not given) | 0.314% [at 46 µM] (inactive) | –
24 | O=C(O)Cc1cc(I)c(Oc2ccc(O)c(I)c2)c(I)c1 | – | inactive
25 | CN1CCC(=C2c3ccccc3CCc3sccc32)CC1 | 0.186% [at 46 µM] (inactive) | –
26 | O=c1[nH]cnc2ccccc12 | -0.189% [at 95.7 µM] (inactive) | –
27 | CCN(CC)CCOC(=O)C1(c2ccccc2)CCCC1 | -0.0628% [at 46 µM] (inactive) | –
28 | CCN(CC)CCNC(C(=O)OCCC(C)C)c1ccccc1 (stereo not given) | 0.063% [at 46 µM] (inactive) | –
29 | COc1ccc2[nH]c(S(=O)Cc3ncc(C)c(OC)c3C)nc2n1 (stereo not given) | 0.233% [at 46 µM] (inactive) | –
30 | CC(=O)O[C@@H]1C(=O)O[C@@H]2[C@H]1OC(=O)[C@@H]2OC(C)=O | 0.0937% [at 46 µM] (inactive) | –
31 | CC(C)c1cccc(C(C)C)c1NC(=O)NS(=O)(=O)c1cc(C(C)(C)O)co1 | -0.297% (inactive) | –
32 | O=[N+]([O-])c1cccc(Cl)c1Cl | -0.009% (inactive) | –
33 | CCN(CC)C(C)CN1c2ccccc2Sc2ccccc21 (stereo not given) | -0.0331% [at 18.6 µM] (inactive) | –
34 | O=S1(=O)c2cccc3cccc(c23)N1CCCN1CCN(c2ccc(F)cc2)CC1 | 1.98% [at 46 µM] (inactive) | –
35 | N[C@H]1C(O)O[C@H](CO)[C@H](O)[C@@H]1O (stereo not given in full) | 0.0236% (inactive) | –
36 | CN1CCN(C2=Nc3cc(Cl)ccc3Nc3ccccc32)CC1 | -0.185% [at 46 µM] (inactive) | –
37 | CN(C)CCCNCCCN | 0.159% (inactive) | –
38 | NC(N)=N/N=C/c1c(Cl)cccc1Cl | 0.206% [at 46 µM] (inactive) | –
39 | Cc1ccc(C(C)c2ccc(C)c(C)c2)cc1C | 0.0207% (inactive) | –
40 | O=C(CC(=O)c1ccccc1)c1ccccc1 | -0.462% [at 95.7 µM] (inactive) | –
